In all, about 310,000 compounds went through this assay and about 3,900 (1.3%) were called active.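 How the source made its calls: active means compounds whose thallium flux B-score, printed positive for inhibition, exceeds three library SD while starting fluorescence stays within three; inactive means the rest.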 For the sample, actives were picked, then their nearest neighbours and some compounds at random.
These compounds were tested against Potassium voltage-gated channel subfamily KQT member 1 (Homo sapiens) (UniProt P51787) (assay: KCNQ1 potassium current blockers – cell-based, thallium flux, high-throughput, primary screen (AID 2642;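 further: channel opened by potassium depolarization with thallium stimulus after 20 min compound exposure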)). Conditions: CHO-K1 KCNQ1, FluxOR thallium flux fluorescence, at 10 µM; stronger effect = higher value.
Sequence of Potassium voltage-gated channel subfamily KQT member 1 (Homo sapiens) (P51787 whole entry, looked up): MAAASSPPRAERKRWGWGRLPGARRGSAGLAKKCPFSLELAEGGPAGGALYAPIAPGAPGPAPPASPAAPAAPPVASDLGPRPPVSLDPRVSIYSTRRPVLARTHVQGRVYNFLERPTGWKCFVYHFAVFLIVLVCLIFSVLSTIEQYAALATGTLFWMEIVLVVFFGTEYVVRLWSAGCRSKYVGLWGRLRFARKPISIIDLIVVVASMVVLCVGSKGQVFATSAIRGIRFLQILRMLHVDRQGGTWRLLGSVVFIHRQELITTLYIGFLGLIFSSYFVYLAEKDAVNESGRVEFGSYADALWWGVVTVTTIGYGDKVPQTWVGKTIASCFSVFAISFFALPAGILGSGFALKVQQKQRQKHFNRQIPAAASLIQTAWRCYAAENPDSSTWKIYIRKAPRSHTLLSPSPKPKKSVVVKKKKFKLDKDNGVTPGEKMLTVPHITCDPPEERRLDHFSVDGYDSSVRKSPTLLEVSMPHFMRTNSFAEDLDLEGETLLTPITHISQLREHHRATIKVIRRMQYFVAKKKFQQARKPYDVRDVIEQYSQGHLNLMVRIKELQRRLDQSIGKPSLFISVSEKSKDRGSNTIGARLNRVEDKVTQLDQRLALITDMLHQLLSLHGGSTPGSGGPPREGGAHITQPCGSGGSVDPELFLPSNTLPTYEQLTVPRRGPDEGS

B-score, inactive:
CC(=O)Nc1ccc(NC(=O)C(C)OC(=O)C2CC(=O)N(CCc3ccccc3)C2)cc1 (centres undefined)
C=CCn1c(Cn2nnc3ccccc32)nnc1SCC(=O)N/N=C/c1cc(Br)cc(OC)c1O
CC1CCCC(N2CCN(C(=O)c3ccc(F)cc3)CC2)C1 (centres undefined)
O=C(c1cc2sccc2n1Cc1ccc(F)cc1)N1CCc2ccccc21
O=C(Nc1cccc(Br)c1)c1ccc2snnc2c1
O=C(CN1C(=O)NC2(CCCCC2)C1=O)NCCc1c[nH]c2ccccc12
CC(C)(C)NC(=O)CN(Cc1cccs1)C(=O)CNS(=O)(=O)c1ccccc1
Cc1ccccc1NC(=O)CNc1ccccc1N1CCCCC1
CCOc1ccc(CN2CCN(CCCc3ccccc3)C(CCO)C2)cc1 (centres undefined)
COc1ccc(NC(=O)CNC(=O)Cn2ccc3ccccc3c2=O)c(OC)c1
CCc1ccc(CN(C)C(=O)C2CCC(=O)N(Cc3cccc(OC)c3)C2)nc1 (centres undefined)
Cc1nn(CC(=O)NCCc2ccccc2)c(=O)c2cc3occc3n12
CC(=O)Nc1ccc(NC(=O)c2ccc3c(c2)C(=O)N(c2ccccc2C)C3=O)cc1
c1ccc(C2=Nc3cccc4cccc(c34)N2)cc1
NS(=O)(=O)c1ccc(NC(=S)NC(=O)c2cccc(Br)c2)cc1
COc1cccc(CN2CCN(Cc3ccc4cccc(F)c4n3)CC2CCO)c1 (centres undefined)
COc1ccc(S(=O)(=O)N2CCOCC2)cc1NC(=O)COc1ccccc1
COc1ccccc1N1CCN(C(=O)c2cc3c(-c4ccc(Cl)cc4)nn(C)c3s2)CC1
Fc1ccccc1COc1cccc2cccnc12
CCn1cc(CNC(=O)c2cc([N+](=O)[O-])c(C)c([N+](=O)[O-])c2)cn1
COCCN(C(=S)Nc1cccc(Cl)c1C)C(C)c1ccco1 (centres undefined)
O=C(NC1CC1)C1=C[C@H](c2c[nH]c3ccccc23)C[C@H](OCc2ccc(CO)cc2)O1
CC(NC(=O)c1cc(=O)[nH]c2ccccc12)c1ccc(F)cc1F (centres undefined)
O=C(NCCCN1CCCCC1)C1CC(=O)N(CCc2ccccc2)C1 (centres undefined)
CCOC(=O)Cn1c(=O)n(Cc2ccc(OC)cc2)c(=O)c2cccnc21
Cc1onc(-c2ccccc2)c1C(=O)NNC(=S)NC(=O)c1ccc(F)cc1
O=C(CN1C(=O)NC2(CCCC2)C1=O)OCCOc1ccc(F)cc1
CSc1ccccc1C(=O)NCc1ccccc1
O=C(Nc1nc(-c2ccco2)c(-c2ccco2)s1)c1ccco1
O=C(c1ccncc1)N1CCN(S(=O)(=O)c2cccc([N+](=O)[O-])c2)CC1
c1ccc2c(NC3C4CC5CC(C4)CC3C5)nc(N3CCOCC3)nc2c1 (centres undefined)
OCC1(Cc2ccccc2C(F)(F)F)CCN(Cc2cccc3cnccc23)CC1
Cc1ccc(Cl)cc1NC(=O)C1CCCN(c2cnccn2)C1 (centres undefined)
CCN(C(=O)COC(=O)c1sccc1C)c1c(N)n(Cc2ccccc2)c(=O)[nH]c1=O
Cc1ccccc1NC(=O)c1cc(S(=O)(=O)Nc2cccc(C(=O)O)c2)ccc1Cl
CCOC(=O)c1oc2ccccc2c1NC(=O)c1cccs1
Cc1ccccc1NC(=O)NCc1ccco1
CCN=C1S/C(=C\c2cc(Br)ccc2OCC(=O)OCC)C(=O)N1CC
COc1ccc(C(CNC(=O)c2cccc(S(=O)(=O)Nc3ccccc3Cl)c2)N2CCOCC2)cc1 (centres undefined)
COc1ccc(CCNC(=O)C(=O)NCC2OCCN2S(=O)(=O)c2ccc(OC)c(C)c2)cc1 (centres undefined)
O=C(Nc1nnc(S(=O)(=O)N2CCOCC2)s1)c1cccc(Br)c1
O=C(NCc1ccncc1)NC12CC3CC(CC(C3)C1)C2
COCCn1cnc2c1c(=O)n(Cc1ccc(Br)cc1)c(=O)n2Cc1ccccc1
COC(=O)c1ccc(NC(=O)c2cc(Cl)ccc2OC)cc1
O=c1onc(-c2c(F)cccc2F)n1-c1ccccc1Cl
N#Cc1c(-c2ccccc2)nc(SCc2ccc([N+](=O)[O-])cc2)[nH]c1=O
Cn1c(=O)c2c(nc(N3CCOCC3)n2CCNC2=NCCC2)n(C)c1=O
CCC(CC)C(=O)N1CCN(c2cccc(C)c2C)CC1
O=C(Nc1ccccc1)Nc1ccccc1C(=O)NCc1ccco1
CCOc1ccc(NC(=O)COc2ccc(C(=O)N3CCC(C(N)=O)CC3)cc2OC)cc1
CCCc1ccc(-c2c(C)sc(NC(=O)c3ccnn3C)c2C#N)cc1
O=C(CN1C(=O)S/C(=C\c2ccccc2Cl)C1=O)NC1C=CS(=O)(=O)C1 (centres undefined)
CC(C)/C=N/NC(=O)c1cc(Br)ccc1O
COc1ccc(-c2csc3ncnc(N4CCN(S(=O)(=O)c5ccccc5C#N)CC4)c23)cc1
CCC(C)NC(=O)CN(C1CCCCC1)S(C)(=O)=O (centres undefined)
Cc1ccc(C)c(-n2cc(CN3CCN(C(=O)c4ncn[nH]4)CC3)c(-c3ccccc3)n2)c1
COc1c(C)cc(C(=O)C2CCCN(S(=O)(=O)c3c(C)noc3C)C2)cc1C (centres undefined)
Cc1cc(OCc2cc(C(=O)NCc3cc(C(C)C)no3)no2)cc(C)c1Cl
CCc1cc(C(=O)OC)c(NC(=O)CC2Sc3ccc(C(F)(F)F)cc3NC2=O)s1 (centres undefined)
O=C1c2ccccc2C(=O)N1c1cccc2ccccc12
CCOc1ccc(CC(=O)NC2CCN(Cc3ccccc3)CC2)cc1
COc1ccc(OCCNS(=O)(=O)Cc2ccccc2)cc1
COC(=O)c1ccc(S(=O)(=O)N2CCc3ccccc3C2)cc1
CCCOc1ccc(C(=O)CCC(=O)OC(C)C(=O)Nc2ccc(NC(C)=O)cc2)cc1 (centres undefined)
Nc1cc(OC(=O)c2ccccc2Br)nn1S(=O)(=O)c1ccccc1
COc1cccc(C2CC(c3ccccc3)=NN2S(=O)(=O)c2ccccc2)c1OC (centres undefined)
C=CCSc1nc(N)cc(=O)[nH]1
CCCCN(C)CCNC(=O)C1CCCN(S(=O)(=O)c2cccc3nsnc23)C1 (centres undefined)
O=C(COC(=O)c1cc2c(s1)CCCC2)NCc1ccccc1Cl
COc1cnn(-c2ccc([N+](=O)[O-])cc2)c(=O)c1Cl
O=C(NCCCN1CCOCC1)c1ccc2c(c1)N(Cc1cccc(F)c1)C(=O)c1ccccc1S2
CC(=O)N1c2ccc(S(=O)(=O)N3CCCC(C(=O)NCc4ccc(Cl)cc4)C3)cc2CC1C (centres undefined)
Cc1ccc(-n2ncc3c2CCCC3NC(=O)c2cnccn2)cc1C (centres undefined)
O=[N+]([O-])/C=C/c1ccc2c(ccn2Cc2ccccc2)c1
O=C(CCNC(=O)c1ccc(Br)cc1)NCCCc1ccccc1
COCCn1c(N)c(NCc2ccccc2)c(=O)[nH]c1=O
COc1ccc2c3c(c(=O)oc2c1OCC(=O)C(C)(C)C)CCCC3
Cc1ccc(C(=O)c2c(NC(=O)c3ccncc3)sc3c2CCCC3)cc1
CCN(C(=O)COc1ccc(C(=O)c2ccccc2)cc1)c1ccccc1
Cc1noc(C)c1CSCC(=O)N(CCC(C)C)c1c(N)n(Cc2ccccc2)c(=O)[nH]c1=O
CCOc1ccc2ccccc2c1/C=N/NC(=O)c1c(C)cc(C)[nH]c1=O
O=C(Nc1ccccc1N1CCN(C(=O)c2ccccc2)CC1)c1ccco1
CC1CCCN(S(=O)(=O)c2ccc(N(C(=O)c3cnccn3)C(C(=O)NC3CCCCC3)c3cccs3)cc2)C1 (centres undefined)
CC(C)(C)C(=O)N(Cc1ccccc1)c1ccccn1
Nc1nnnn1/N=C/c1cc([N+](=O)[O-])ccc1O

B-score, active:
Cc1nc(N2CCN(c3ccccn3)CC2)c2c(C)c(C(=O)Nc3ccc(F)c(Cl)c3)sc2n1 13
Cc1nc2ccccc2cc1OCc1ccc(F)cc1 11
COc1cc(S(=O)(=O)N2CCOCC2)ccc1NC(=O)COc1ccc(N(C)S(=O)(=O)c2ccc(C)cc2)cc1 13
O=C1c2ccccc2C(=O)c2c1cccc2N1CCN(Cc2ccccc2)CC1 6
Cc1cccc(-c2nc3ccc(C(=O)NCCN4CCN(C)CC4)cc3nc2-c2cccc(C)c2)c1 7
NC(=O)c1ccc(NC(=O)COC(=O)C(Cc2ccccc2)NC(=O)c2ccccc2)cc1 (centres undefined) 6
Cc1nc(C(=O)Nc2ccc(Cl)cc2)sc1C1(C)CC(c2ccccc2)=NO1 (centres undefined) 6
CCCOc1ccc(C(=O)C(CCC(CNCC)C(=O)c2ccc(OCCC)cc2)CNCC)cc1 (centres undefined) 6
COc1ccc(C(=O)C2CCCN(Cc3cccn3-c3ccccn3)C2)c(C)c1 (centres undefined) 9
CC1CCCN(C(C(=O)Nc2ccc(C(C)C)cc2)c2ccc3c(c2)OCO3)C1 (centres undefined) 7
COc1ccc(CCNCc2c(-c3ccccc3)n(C)c3ccccc23)cc1 7
CCN1/C(=C\c2ccc3ccccc3[n+]2CC)Sc2cc(C)ccc21 15
Cc1ccccc1C(=O)OC1OC(=O)C(Cl)=C1Nc1ccccc1 (centres undefined) 11
N#C/C(=C\c1ccc(N2CCOCC2)o1)C(=O)N1CCOCC1 7
CC(C)OC(=O)C(C#N)c1nc2ccccc2nc1N1CCN(Cc2ccccc2)CC1 (centres undefined) 7
O=C(CCN1c2ccccc2Sc2ccccc21)Nc1ccccc1 12
O=C(Nc1ccc(F)cc1)c1cccnc1N1CCOCC1 10
Oc1ccc2ccc3cccc[n+]3c2c1 30
Cc1cccc(Nc2ccccc2C(=O)NCc2ccco2)c1C 9

Reference: PubChem BioAssay AID2642 (Johns Hopkins Ion Channel Center, 2010)
